# Screening data from PubChem.
# Only some compounds are listed: those with a hit (about 32% of all), similar ones and a draw of the others.
# CYP2C19 inh – inhibitors of human CYP2C19; P33261; inhibition, % at 5 µM; CYP2C19 Supersomes, luciferin-H EGE luminescence, 30 min; 21% of 96,000 active; AID 778;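 active means CYP2C19 inhibition above a set limit at 5 µM in the primary screen, cut at about 50% in these data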;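 further: plate controls were negative control wells for no effect and 2.5 mM tranylcypromine positive control for full effect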
# CYP2C19 activ – increases human CYP2C19 enzyme activity; recombinant CYP2C19, luciferin-H EGE luminescence; stronger effect = higher value; 0 = fully inhibited enzyme, 1 = untreated enzyme; activation factor at 5 µM; 96,000 tested, under 10 active; AID 1025;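 active means activation factor of at least 2 at 5 µM in the primary screen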;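 further: 0 = wells with 2.5 mM tranylcypromine and 1 = vehicle-only wells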
# CYP2C9 activ – activators of human CYP2C9; recombinant CYP2C9, luciferin-H conversion, luminescence; stronger effect = higher value; factor 1 = untreated enzyme, 0 = blocked; activation factor at 5 µM; 1.4% of 96,000 active;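 active means activation factor of 2 or more for CYP2C9 at a 5 µM dose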;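 further: 0 = sulfaphenazole-blocked wells and 1 = vehicle-only wells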
# Target sequence (P11712 whole entry, looked up): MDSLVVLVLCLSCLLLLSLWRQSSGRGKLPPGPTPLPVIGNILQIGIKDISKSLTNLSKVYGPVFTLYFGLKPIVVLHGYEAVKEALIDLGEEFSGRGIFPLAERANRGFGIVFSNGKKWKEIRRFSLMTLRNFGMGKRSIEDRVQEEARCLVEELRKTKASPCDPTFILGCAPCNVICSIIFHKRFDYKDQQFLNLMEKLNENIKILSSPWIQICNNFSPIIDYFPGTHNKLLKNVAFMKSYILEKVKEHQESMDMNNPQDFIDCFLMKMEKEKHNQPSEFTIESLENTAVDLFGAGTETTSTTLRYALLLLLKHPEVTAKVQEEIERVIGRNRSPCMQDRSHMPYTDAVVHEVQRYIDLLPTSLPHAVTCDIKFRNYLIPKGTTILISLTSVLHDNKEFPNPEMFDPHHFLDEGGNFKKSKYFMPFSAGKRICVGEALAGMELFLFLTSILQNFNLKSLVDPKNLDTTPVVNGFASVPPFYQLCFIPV
# PostGolgi yeast – growth inhibition of a yeast mutant, post-Golgi transport screen. 0.9% of 98,000 active. inhibition, % at 10 µM. post-Golgi transport phenotypic cell assay. AID 739;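 further: yeast cells grown in 1536-well plates; yeast grown about 18 h at 30C before absorbance read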
# PostGolgi ctrl – yeast control strain growth, post-Golgi counter-screen | efflux-deficient yeast background strain, growth absorbance A615, 16 h | inhibition, % at 10 µM | 5% of 98,000 active | AID 738
# CYP2C9 inh – human CYP2C9 inhibition. inhibition, % at 5 µM. 20% of 96,000 active. P11712. CYP2C9 Supersomes, luciferin-H conversion, luminescence;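 active means blocking of liver enzyme CYP2C9 beyond about 50% at 5 µM, limit read from the data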
# * hit, by the source's call; x = no result given. Unless noted, no stated cut-off is given here; in the data, active means inhibition above about 30%; inactive means the rest.
SMILES,CYP2C19 inh,CYP2C19 activ,CYP2C9 activ,PostGolgi yeast,PostGolgi ctrl,CYP2C9 inh
c1ccc(Nc2nc3ccccc3n3cnnc23)cc1,x,x,x,21,26,x
C/C(=N\NC(=O)c1ccc(OC2CCCC2)cc1)c1ccc(C)s1,7,0.9,1,-9,-4,3
O=C(CCc1ccc(S(=O)(=O)N2CCOCC2)cc1)Nc1nccs1,37,0.6,0.8,-5,14,21
Cc1cc(C)n(-c2nncn2NC(=O)c2ccc(Cl)cc2O)n1,6,0.9,0.6,-8,6,41
CN(C)c1ccc2c(c1)OC(N)=C(C#N)C2c1cccc(F)c1 (configuration not stated),92*,0.1,0.2,-3,37*,80*
CCC(=O)Nc1cccc(-n2nnnc2SCC(=O)NCc2ccco2)c1,58*,0.4,2.3*,5,13,-132
CCSc1cc(C2C(C(=O)OC)=C(C)NC3=C2C(=O)CCC3)c(C)o1 (configuration not stated),25,0.7,0.8,-5,-9,23
CCOC(=O)C(C(=O)Nc1cccc(C)n1)C1CCCCC1 (configuration not stated),80*,0.2,0.2,-4,3,82*
O=C(NCCCCNC(=O)c1ccc(Br)s1)c1ccc(Br)s1,12,0.9,0.5,-1,1,46
Cc1c(C)n(C(=O)CSc2nncn2C)c2ccccc12,42,0.6,2.2*,-3,-2,-115
Cc1nn(CC#N)c(=O)n1-c1ccc(F)cc1,2,1,1,-4,0,0
Cc1cc(C)nc(NC(=O)c2c(-c3ccccc3Cl)noc2C)n1,14,0.9,0.7,-1,4,30
O=C(CSc1nnc(-c2ccccn2)n1Cc1ccco1)c1ccccc1,-1,1,0.5,2,31*,51*
CC1(C)Cc2c(ccc3ccccc23)C(NNC(=O)c2cccnc2)=N1,-3,1,1,24,-3,-1
Cc1ccc(-c2nc(CSCC(=O)N3CCCC3)c(C)o2)cc1,10,0.9,0.8,-8,6,18
CCOc1ccc(N/N=C(/C#N)C(N)=O)cc1,2,1,1,104*,90*,0
Cc1cc(C)n(-c2nc3ccccc3c(=O)n2OCC(=O)Nc2c(C)cccc2C)n1,11,0.9,0.5,15,-3,52*
COc1ccc(/C=N/NC(=O)c2cccc([N+](=O)[O-])c2)cc1OC(=O)c1ccc(C)cc1,36,0.6,0.5,-1,20,54*
CCOc1nc(-c2ccccc2Cl)ccc1C#N,19,0.8,0.8,14,6,23
O=C(Oc1cccc(NC(=O)c2ccco2)c1)c1cccc(S(=O)(=O)N2CCCCC2)c1,-17,1.2,1,-3,6,4
CCc1nnc(NS(=O)(=O)c2ccc(NS(=O)(=O)c3ccc(NC(C)=O)cc3)cc2)s1,-5,1.1,0.2,-3,12,77*
CCOC(=O)c1ccc(NC(=O)CSc2nnnn2CCCO)cc1,58*,0.4,0.6,1,6,44
O=C1NC(c2ccc3c(c2)OCO3)Nc2ccccc21 (configuration not stated),62*,0.4,0.8,7,7,17
Cc1ccc(CNc2ccc(CNc3ncn[nH]3)cc2)cc1,77*,0.2,0.4,-3,11,63*
CCC(=O)N1CCc2cc(S(=O)(=O)NCCC(=O)N3CCN(c4ccccn4)CC3)ccc21,-15,1.1,0.9,4,-4,8
SMILES,CYP2C19 inh,CYP2C19 activ,CYP2C9 activ,PostGolgi yeast,PostGolgi ctrl,CYP2C9 inh
CCCc1cc(C(=O)Cc2ccc(C(=O)OCC)o2)c(O)cc1O,93*,0.1,0.1,-1,31*,91*
COC(=O)c1c(CSc2ccc(C)c(C)c2)noc1C(=O)NCc1ccc(OC)cc1,65*,0.3,0.2,1,21,75*
O=C(O)C1CCCCC1C(=O)NCCc1c[nH]c2ccccc12 (configuration not stated),75*,0.2,0.7,-4,0,33
CCOc1ccc(-c2nc(-c3ccc(OC)cc3)no2)cc1OCC,4,1,0.9,-5,-3,13
CCOc1ccc(S(=O)(=O)n2nnc3ccccc32)cc1C(C)C,1,1,0.9,-5,0,8
CCCSc1nc(N)nc(-c2cccs2)c1C#N,40,0.6,0.3,10,23,73*
O=C1CC(c2cccs2)c2cc3c(cc2N1)OCCO3 (configuration not stated),68*,0.3,0.3,20,6,71*
CCC(=O)Nc1cccc(-c2nnc(SCC(=O)c3ccccc3)n2C)c1,41,0.6,0.9,2,10,10
Cc1ccc(O)c(NC(=O)c2cc3nc4c(c(C(F)(F)F)n3n2)CCc2ccccc2-4)c1,-7,1.1,1,2,35*,3
Cc1ccc(CNC(=O)CCSCCC(=O)NCc2ccc(C)cc2)cc1,9,0.9,0.3,-8,-4,70*
O=S(=O)(c1ccccc1F)N(Cc1ccco1)Cc1nnc(-c2ccccc2Br)o1,50*,0.5,0.3,3,15,68*
COc1ccccc1CN(CC(=O)NCc1ccco1)C(=O)CNS(=O)(=O)c1ccc(C)cc1,22,0.8,0.7,-8,5,28
O=C1CCCCCCC1Sc1ccccc1[N+](=O)[O-] (configuration not stated),50*,0.5,1.2,8,8,-16
O=C(O)c1cc2nc(C3CC3)cc(C(F)(F)F)n2n1,-9,1.1,1.1,-3,7,-13
Cc1cc(Cl)cc(C)c1OCCCCn1ccnc1,100*,0,0,20,3,96*
CC1CCCC(C)N1C(=O)CSc1nnc(-c2c[nH]c3ccccc23)o1 (configuration not stated),28,0.7,1.1,-3,22,-8
CCCCn1c(SCC(=O)NCc2ccco2)nc2c(sc3ccccc32)c1=O,37,0.6,0.3,-12,1,74*
OC(CNCCc1ccccc1)c1ccccc1 (configuration not stated),67*,0.3,1,-7,2,0
COc1cccc(-n2nnnc2SCC(=O)Nc2ccc3c(c2)OCCO3)c1,10,0.9,0.9,39*,31*,14
Cc1n[nH]c(=S)n1/N=C/c1ccc(-c2ccccc2[N+](=O)[O-])o1,12,0.9,0.9,-3,18,8
CC(=O)Oc1ccc(C(=O)Nc2ccc3c(c2)C(=O)N(CCC(=O)O)C3=O)cc1,-2,1,0.9,-1,-5,9
Cc1nc2c(-c3ccc(F)cc3)c(C)nn2c(C)c1CCC(=O)N1CCN(c2ccc(F)cc2)CC1,62*,0.4,0.3,-13,26,67*
COc1ccc(S(=O)(=O)Nc2ccc3c(c2)OCO3)cc1OC,100*,0,0.5,4,5,47
